91 compounds from PubChem BioAssay AID1259415 (National Center for Advancing Translational Sciences (NCATS), 2018) can be followed below.

Structures are written as SMILES. Out of some 410,000 compounds screened, about 18,000 (4.4%) were called active. Inconclusive results (about 7%) are left out. The full list was thinned out, with actives kept by preference. Values without a mark were called inactive. Cut-off read from the data, not from the text of the source: active = activity change below about -60%; inconclusive = no clear call, values can overlap the other calls; inactive = above about -39%.
% is set by controls: 0 for no effect and ±100 for the full control effect.

The assay in a line: qHTS Assay for inhibitors of the human cytomegalovirus (HCMV). Conditions: HFF cells, HCMV-luciferase reporter, 72 h; at 57.5 µM; hits give low values. In short, it runs like this: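 Two compound doses tested in HFFs infected with HCMV-luciferase, MOI 1 PFU/cell, 72 h at 37C. Lysate luminescence read with OneGlo; data normalized against buffer-only and 10uM Salinomycin inhibitor controls.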
On the technique in general: qHTS replaces the single test concentration by a dilution series.
Turning to `N#CC1=C(SCc2ccc(C#N)cc2)N=C(N)C(c2nc(-c3ccccc3)cs2)C12CCCCC2` (stereo unspecified), the activity change, negative = inhibition is -98.4% (active).

Consider `COc1ccc(NS(=O)(=O)c2cccc(C(=O)NCCc3ccc(S(N)(=O)=O)cc3)c2)cc1`, for which the activity change, negative = inhibition was -1.91%.

`COc1ccc(NC(=O)CSc2ncnc3[nH]ncc23)cc1`: the activity change, negative = inhibition is -2.36%.

With `COc1cccc(OCCn2c(-c3ccc(Br)cc3)nc3ccccc3c2=O)c1`, the activity change, negative = inhibition was 43%.

For the compound `CCCN1C(=O)COCc2cc(-c3cccc(CO)c3)ccc21`, the activity change, negative = inhibition is 6.92%.

As to `CCOC(=O)N1CCN(Cc2nnc(-c3ccccc3Cl)o2)CC1`, the activity change, negative = inhibition is -96.5% (active).

Consider `COc1ccccc1Cc1nc2ccccc2nc1SCC(=O)N1CCCc2ccccc21`, for which the activity change, negative = inhibition was 8.07%.

For `COc1ccc(N2CCN(C(=O)[C@@H](NC(=O)c3cc(OC)cc(OC)c3)C(C)C)CC2)cc1`, the activity change, negative = inhibition was -2.95%.

Regarding `O=C(CCCN1C(=O)/C(=C/c2ccco2)SC1=S)Nc1ccccc1`, the activity change, negative = inhibition was -96.7% (active).

Turning to `CCOC(=O)c1ccc2c(c1)N(Cc1cccc(OC)c1)C(=O)c1ccccc1S2(=O)=O`, the activity change, negative = inhibition is 41.8%.

`CSCC[C@H](NC(=O)NCCc1ccc(F)cc1)C(=O)O`: the activity change, negative = inhibition was -21.4%.

As for `COc1ccc(-c2nc(CS(=O)(=O)CC(=O)NCc3cccc(Br)c3)c(C)o2)cc1`, the activity change, negative = inhibition was 5.73%.

As to `COc1ccc(-c2nc(S(=O)(=O)c3ccccc3)c(N3CCCCC3)o2)cc1`, the activity change, negative = inhibition is -14.3%.

Consider `CCOc1ccc(C2C(C(=O)Nc3ccc(Cl)cc3)=C(C)Nc3nc(C(F)(F)F)nn32)cc1` (stereo unspecified), for which the activity change, negative = inhibition was -84.1% (active).

As for `O=C(Nc1nc2ccc(F)cc2s1)c1nc(SCc2ccccc2F)ncc1Cl`, the activity change, negative = inhibition is 7.44%.

For the compound `CCc1ccc(NC(=O)c2cc(S(=O)(=O)NC3CCCCCC3)ccc2F)cc1`, the activity change, negative = inhibition was -39.6%.

Regarding `COc1ccc(C)cc1N(CC(=O)NC(C)c1ccccc1)S(C)(=O)=O` (stereo unspecified), the activity change, negative = inhibition is -5.84%.

With `CC(C)(C)NC(=O)/C(=C/c1cccnc1)NC(=O)c1ccco1`, the activity change, negative = inhibition is -61.3% (active).

Consider `COc1ccccc1CNC(=O)CCCCn1c(=O)c2ccccc2n(CC(=O)Nc2cc(Cl)ccc2C)c1=O`, for which the activity change, negative = inhibition is -9.62%.

`Cc1ccc(C)c(CNC(=O)c2cc3ccccn3n2)c1`: the activity change, negative = inhibition is 7.66%.

With `Nc1ncc(S(=O)(=O)Nc2ccc(OC(F)(F)F)cc2)cn1`, the activity change, negative = inhibition was 4.7%.

As for `CCC1=Nc2cc(C(=O)NCC(C)c3ccccc3)ccc2Sc2ccc(C)cc21` (stereo unspecified), the activity change, negative = inhibition is -7.44%.

On to `CC(NC(=O)COc1cccnc1[N+](=O)[O-])c1ccc(Cl)cc1Cl` (stereo unspecified), for which the activity change, negative = inhibition is -23.4%.

For the compound `CC=C(C)C(=O)OC1CCN2CC=C(COC(=O)C(O)(C(C)OC)C(C)(C)O)C12` (stereo unspecified), the activity change, negative = inhibition was -28.3%.

With `Cc1cccc(C(C)C)c1NC(=O)C(NS(=O)(=O)c1cccc2nsnc12)c1ccccc1` (stereo unspecified), the activity change, negative = inhibition was -12.4%.

For the compound `CCc1c(C)nc2c(-c3ccccc3)c(C)nn2c1Nc1ccc(NC(C)=O)cc1`, the activity change, negative = inhibition was -66.5% (active).

In the case of `Cn1cnc(C(F)(F)F)c1-c1ccc([N+](=O)[O-])cc1`, the activity change, negative = inhibition was -9.95%.

For `Cc1ccc(C)c(N2CCN(CCCNC(=O)Nc3ccc(Cl)cc3)CC2)c1`, the activity change, negative = inhibition is -76.9% (active).

In the case of `Cc1ccc(NC(=O)CN(C)C(=O)Cn2nnc(-c3ccccc3)n2)cc1`, the activity change, negative = inhibition is -24.5%.

With `CCCCOC(=O)CCCc1ccc([N+](=O)[O-])cc1[N+](=O)[O-]`, the activity change, negative = inhibition was -14.8%.

For `CCCCNC(=O)c1ccc2c(c1)NC(=O)C(C(C)C)N2` (stereo unspecified), the activity change, negative = inhibition is 7.34%.

Consider `CSc1nc(C)nc2c1c(=O)n(C)c(=O)n2C`, for which the activity change, negative = inhibition is 6.36%.

Regarding `CCn1c(SCC(=O)NC2CC2)nnc1-c1ccncc1`, the activity change, negative = inhibition was 56.4%.

For `Cc1cccc(OCCSc2nc3ccc(NC(=O)COc4ccccc4C)cc3s2)c1`, the activity change, negative = inhibition is -12.2%.

As to `CC12CCC(C(=O)N(NC(=O)c3ccccc3O)C1=O)C2(C)C` (stereo unspecified), the activity change, negative = inhibition is -81.2% (active).

As to `CCCCCCOc1ccc(OC(=O)c2cccnc2)cc1`, the activity change, negative = inhibition was -79.3% (active).

In the case of `CCCn1c(=N)n(CC(O)COc2ccccc2OC)c2ccccc21` (stereo unspecified), the activity change, negative = inhibition was -33.4%.

Regarding `Cc1ccc(-n2c(C)nnc2SCC(=O)NC2CC2)cc1`, the activity change, negative = inhibition was 17.2%.

Regarding `Cc1cc(C)c2sc(NC(=O)c3ccc(S(=O)(=O)N4CCCC4)cc3)nc2c1`, the activity change, negative = inhibition is 1.97%.

Consider `CC12CCC3C(CCC4CC(=O)CCC43C)C1CC(=NO)C2=O` (stereo unspecified), for which the activity change, negative = inhibition was 16.3%.

For `Cc1ccc(CSc2nc3cccnc3n2Cc2ccc(C(=O)NC3CC3)cc2)cc1`, the activity change, negative = inhibition was 112%.

Take `Cc1cc(C)c(C#N)c(Nc2cccc(Br)c2)n1`: the activity change, negative = inhibition was 34%.

On to `COc1ccc(NC(=O)C2Cc3c(-c4ccc(Cl)cc4)ccnc3O2)cc1` (stereo unspecified), for which the activity change, negative = inhibition was -3.46%.

Turning to `Cc1cccc(C(=O)Nc2ccc(-c3nc4ncccc4o3)cc2C)c1`, the activity change, negative = inhibition is 24.6%.

`CC(C)c1nnc(NC(=O)C2CCCN2S(=O)(=O)c2ccc(Cl)cc2)s1` (stereo unspecified): the activity change, negative = inhibition was 2.67%.

On to `CC(C)(C)OC(=O)NNc1c2ccccc2nc2ccccc12`, for which the activity change, negative = inhibition was -89.2% (active).

As for `O=S(=O)(c1ccc(Cl)s1)N1CCC2(CC1)OCCO2`, the activity change, negative = inhibition is -18.3%.

As to `Cc1ccc(NC(=O)Cn2c(=O)n(-c3ccccc3)c(=O)c3c4c(sc32)CCCC4)cc1`, the activity change, negative = inhibition is 2.61%.

Take `O=c1c2ccccc2ncn1CCCCOc1ccccc1F`: the activity change, negative = inhibition was -105% (active).

`Cn1c2ccccc2c2cc(/C=C(\NC(=O)c3ccccc3)C(=O)NCC(=O)O)ccc21`: the activity change, negative = inhibition is -0.653%.

In the case of `CC(C)CNc1cccc2c1S(=O)(=O)N[C@H](C)CO2`, the activity change, negative = inhibition was -8.73%.

On to `Cc1nc2c(C(=O)NCc3ccc4c(c3)OCO4)c[nH]n2c(=O)c1Cc1ccccc1F`, for which the activity change, negative = inhibition was -7.59%.

For the compound `Cc1ccc(CNC(=O)CSC2=Nc3ccccc3C3=NC(C)C(=O)N23)cc1` (stereo unspecified), the activity change, negative = inhibition was -13.2%.

`CN(CC(=O)Nc1ccccc1F)S(=O)(=O)c1ccc2c(c1)c(=O)n(C)c(=O)n2C`: the activity change, negative = inhibition was 3.4%.

As for `Cc1cc(C)cc(-n2c(SCC(=O)NCC3CCCO3)nc3c([nH]c4ccccc43)c2=O)c1` (stereo unspecified), the activity change, negative = inhibition is 10.8%.

Turning to `COc1cn(CC(=O)Nc2cccc(C)c2C)c(CN2CCCCC2)cc1=O`, the activity change, negative = inhibition is 6.56%.

On to `N#Cc1nc(/C=C/c2ccc(F)cc2)oc1NC1CCCCC1`, for which the activity change, negative = inhibition is -16.7%.

Turning to `C/C(=N\Nc1ccc([N+](=O)[O-])cc1)c1ccc(-n2nncc2C(C)(C)C)cc1`, the activity change, negative = inhibition is -14.8%.

With `O=C(COC(=O)c1ncc(Cl)c(Cl)c1Cl)NCc1ccccc1`, the activity change, negative = inhibition was 11.2%.

With `COc1ccc(C)cc1-n1nnnc1SCC(=O)c1cc(C)n(Cc2ccco2)c1C`, the activity change, negative = inhibition was 39.6%.

Take `Cc1ccc(CNC(=O)c2c(O)nc3c(C)cccn3c2=O)cc1`: the activity change, negative = inhibition is 5.82%.

`CN(C(=O)COC(=O)Cn1cnc2c1c(=O)n(C)c(=O)n2C)C1(C#N)CCCCC1`: the activity change, negative = inhibition was 40.8%.

With `O=C(NC1CCC(O)CC1)c1ccccc1OCc1ccc(F)cc1` (stereo unspecified), the activity change, negative = inhibition was -22.6%.

In the case of `Cc1ccc(S(=O)(=O)N2CCN(c3ncnc4ccccc34)CC2)cc1`, the activity change, negative = inhibition was -87.3% (active).

In the case of `COc1ccccc1N1CC(C(=O)Nc2nnc(SCC(=O)NC(C)C)s2)CC1=O` (stereo unspecified), the activity change, negative = inhibition was 45.2%.

As for `CCOc1ccc2nc(N3CCC(C(=O)Nc4cc(C)ccc4C)CC3)sc2c1`, the activity change, negative = inhibition is 20%.

Turning to `CC(NC(=O)CN(C)S(=O)(=O)c1ccc(F)cc1)C1CC2CCC1C2` (stereo unspecified), the activity change, negative = inhibition is 5.39%.

For the compound `CCOC(=O)C1=C(C)NC(SC)=NC1c1ccccc1` (stereo unspecified), the activity change, negative = inhibition was -75.9% (active).

Regarding `O=C(Nc1nnc([C@H]2C[C@H](O)[C@@H](CO)O2)s1)c1cccc(Cl)c1`, the activity change, negative = inhibition is 40.2%.

Regarding `COc1ccccc1NC1=NC(c2ccc(Cl)cc2)N=C(N)N1` (stereo unspecified), the activity change, negative = inhibition is -75.4% (active).

On to `Cc1oc(-c2ccccc2F)nc1CN1CCC(C(=O)NCCc2ccc(Cl)cc2)CC1`, for which the activity change, negative = inhibition is 0.215%.

As for `CC1COC2C(O1)N(S(C)(=O)=O)CCN2S(C)(=O)=O` (stereo unspecified), the activity change, negative = inhibition was 17.4%.

`COc1ccc(C(=O)N2CCN(c3ncccn3)CC2)cc1S(=O)(=O)N1CCOCC1`: the activity change, negative = inhibition is 63%.

Take `Cc1occc1C(=O)NC1CCCN(Cc2ccc(CC(C)C)cc2)C1` (stereo unspecified): the activity change, negative = inhibition is -69.3% (active).

Consider `Cc1ccc(CCNC(=O)c2ccc3c(c2)N(Cc2cc(C)ccc2C)C(=O)c2ccccc2S3=O)cc1` (stereo unspecified), for which the activity change, negative = inhibition was -0.139%.

Take `CN(C)c1ccc(C(CNS(=O)(=O)c2cc(F)ccc2F)N2CCOCC2)cc1` (stereo unspecified): the activity change, negative = inhibition was -0.38%.

Take `O=C(CC1Sc2ccccc2NC1=O)NNc1ccc(Cl)c(Cl)c1` (stereo unspecified): the activity change, negative = inhibition was -35.8%.

As for `CCOC(=O)C1CCN(C(=O)COc2cccc3ccccc23)CC1`, the activity change, negative = inhibition was -33.6%.

On to `O=S(=O)([N-]c1nc2ccccc2nc1-[n+]1ccc(Cc2ccccc2)cc1)c1ccc(Br)s1`, for which the activity change, negative = inhibition is -110% (active).

`O=C(Nc1c(Br)cc2c(c1Br)Cc1cc([N+](=O)[O-])ccc1-2)C(Cl)Cl`: the activity change, negative = inhibition is -31.6%.

Take `O=C(/C=C/c1cccc([N+](=O)[O-])c1)NCCSCc1ccco1`: the activity change, negative = inhibition was -19.7%.

Regarding `COCCCNC(=O)c1cccc2c(-c3ccc(O)c(OC)c3)coc12`, the activity change, negative = inhibition is 71.3%.

Consider `Cc1cccc(OC(C)C(=O)N2CCc3ccccc3C2)c1` (stereo unspecified), for which the activity change, negative = inhibition was -31.1%.

With `Cc1ccc(C(=O)Nc2ccc(C(=O)O)cc2)cc1S(=O)(=O)Nc1ccccc1`, the activity change, negative = inhibition is 6.44%.

As for `COc1cccc(C(CC(=O)NCCN2CCOCC2)NS(=O)(=O)c2ccc(C)cc2)c1OC` (stereo unspecified), the activity change, negative = inhibition is -35.5%.

Regarding `O=C(O)CSc1nccn1-c1cccc(Cl)c1`, the activity change, negative = inhibition was -24.9%.

For `CSc1ccc(NC(=O)Cn2nnnc2-c2ccccc2F)cc1`, the activity change, negative = inhibition is 13%.

For the compound `CCN(c1ncnc2c1cnn2-c1ccc(C)cc1)C1CCCCC1`, the activity change, negative = inhibition was -79.6% (active).

For the compound `O=C(CSc1nnc(CNC(=O)c2ccc(F)cc2)o1)Nc1ccc2c(c1)OCO2`, the activity change, negative = inhibition is -6.33%.

`COC(=O)CN1C(=S)N(c2ccccc2)C(=O)C1CC(=O)Nc1ccc(Cl)cc1` (stereo unspecified): the activity change, negative = inhibition was -4.58%.

Consider `C=Cc1ccc(Cn2c(C(=O)OC)cc3sc(C)cc32)cc1`, for which the activity change, negative = inhibition was -33.1%.
